Results published in PubChem BioAssay (Tox21).
Inconclusive results are not listed. Unmarked numbers belong to inactive results. Activity calls are given as the source filed them. Calls follow the shape of the dose curve; as a rule, active = well fitted curve in the direction sought with a large enough effect in the repeat runs; inconclusive = weak or mixed curves; inactive = no such curve, though single readings can be large; an effect the other way counts as inactive or inconclusive.

Test: qHTS RealTime-Glo MT Cell Viability Assay in HEK293 cells - 40 hour (AID 1224874); also: nearly all actives have a fitted effect of over 50% in size; also: potency is read from the fitted curve at half-maximal effect
Conditions: RealTime-Glo luminescence; max response: hits give low values
Outline: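 600 cells/well were plated with the nonlytic NanoLuc/prosubstrate reagent, pre-incubated 5 h, then given 23 nL of compound in DMSO. Incubation at 37 C for 40 h, with luminescence from viable-cell-reduced substrate read repeatedly from 0 h.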
% is scaled to controls: 0 for no effect and ±100 for the full control effect.

Going from `CC1(C)S[C@@H]2[C@H](N=CN3CCCCCC3)C(=O)N2[C@H]1C(=O)O` to `COC(=O)C1CC(=O)C(C(=O)OC)CC1=O` (stereo not given), the max response falls from 6.57% to -0.164%.

Compared with `CCc1ccc(C=O)cc1`, `CC(C)=CCOC(=O)c1ccccc1` is higher in max response: -4.49% for the first, -0.369% for the second.

First: CC1=CCC(C(C)C)=CC1
Second: Cc1cccc2nccnc12
The max response of the first is lower: -3.87% for the first, 6.74% for the second.

Going from `CC(=C(CCOC(=O)C(C)C)SSC(CCOC(=O)C(C)C)=C(C)N(C=O)Cc1cnc(C)nc1N)N(C=O)Cc1cnc(C)nc1N` to `N[C@@H](CCC(=O)N[C@@H](CS)C(=O)NCC(=O)O)C(=O)O`, the max response falls from 3.74% to 3.69%.

First: CCCCCCCCSCC
Second: CC(=O)NCCCCCC(=O)O
The max response of the first is higher: 7.92% for the first, 5.61% for the second.

Going from `CNS(=O)(=O)CCc1ccc2[nH]cc(C3CCN(C)CC3)c2c1` to `O=C1CC(c2ccc(Cl)cc2)CC(=O)N1`, the max response rises from -4.37% to -1.95%.

First: C[C@@H]1O[C@@H](O[C@@H]2[C@@H](O)[C@H](OCCc3ccc(O)c(O)c3)O[C@H](CO[C@@H]3O[C@H](CO)[C@@H](O)[C@H](O)[C@H]3O)[C@H]2OC(=O)/C=C/c2ccc(O)c(O)c2)[C@H](O)[C@H](O)[C@H]1O
Second: CC(=O)NCc1c(I)c(NC(C)=O)c(I)c(C(=O)O)c1I
The max response of the first is lower: -18.6% for the first, 3.65% for the second.

Going from `Nc1ccc(S(=O)(=O)Nc2ccc(Cl)nn2)cc1` to `CCC(C)NC(N)=O` (stereo not given), the max response rises from -0.389% to 0.218%.

With `O=C(Nc1ccc(Cl)c(Cl)c1)C1CC1` the Potency was 8.49 µM (active).

Test: A CellTox Green Cytotoxicity Assay to monitor cytotoxicity in HEK293 cells - 24 hour (AID 1224875); also: nearly all actives have a fitted effect of over 45% in size
Conditions: CellTox Green fluorescence, hits give high values; series mostly up to 76.8 µM; activity change: at the top concentration
Outline: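 HEK293 cells, 600/well, were preincubated 5 hours and then exposed to compounds at 37 C for up to 40 hours. A cell-impermeant cyanine dye staining dead-cell DNA was read by fluorescence at 0, 8, 16, 24, 32 and 40 h time points.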

First: CC1(C)S[C@@H]2[C@H](N=CN3CCCCCC3)C(=O)N2[C@H]1C(=O)O
Second: NS(=O)(=O)c1cc2c(cc1Cl)CN(C1CCCCC1)C2=O
The “activity change” value of the first is higher: -1.8% [at 35.3 µM] for the first, -3.06% [at 35.3 µM] for the second.

Compared with `CC(=C(CCOC(=O)C(C)C)SSC(CCOC(=O)C(C)C)=C(C)N(C=O)Cc1cnc(C)nc1N)N(C=O)Cc1cnc(C)nc1N`, `CC(=O)NCc1c(I)c(NC(C)=O)c(I)c(C(=O)O)c1I` is lower in “activity change” value: 1.92% [at 35.3 µM] for the first, -1.18% [at 35.3 µM] for the second.

First: C[C@H](N)[C@H](O)c1cccc(O)c1
Second: CC(=O)OC(C)OC(=O)C(C)c1ccc(-c2ccccc2)c(F)c1 (stereo not given)
The “activity change” value of the first is higher: -4.3% [at 35.3 µM] for the first, -11% [at 35.3 µM] for the second.

Compared with `CNS(=O)(=O)CCc1ccc2[nH]cc(C3CCN(C)CC3)c2c1`, `COC(=O)[C@@H]1[C@H]2C[C@H]3c4[nH]c5ccccc5c4CCN3C[C@@H]2CC[C@@H]1O` is lower in “activity change” value: -4.87% [at 35.3 µM] for the first, -23.2% [at 35.3 µM] for the second.

First: CN(CCOc1ccc(NS(C)(=O)=O)cc1)CCc1ccc(NS(C)(=O)=O)cc1
Second: Nc1ccc(S(=O)(=O)Nc2ccc(Cl)nn2)cc1
The “activity change” value of the first is lower: -6.17% [at 35.3 µM] for the first, 15.3% [at 35.3 µM] for the second.

Going from `O=C1CC(c2ccc(Cl)cc2)CC(=O)N1` to `COc1ccc(S(=O)(=O)N2c3ccc(Cl)cc3[C@@](O)(c3ccccc3Cl)[C@H]2C(=O)N2CCC[C@@H]2C(N)=O)cc1OC`, the “activity change” value rises from -0.889% [at 35.3 µM] to 1.07% [at 35.3 µM].

With `CC(=O)NCCCCCC(=O)O` the “activity change” value was -1.53% [at 35.3 µM].

First: COC(=O)C1CC(=O)C(C(=O)OC)CC1=O (stereo not given)
Second: CN1CCN(CC(=O)N2c3ccccc3C(=O)Nc3cccnc32)CC1
The activity change of the first is higher: 2.42% [at 6.97 µM] for the first, -2.09% [at 6.97 µM] for the second.

First: CCCCCCCC/C=C\CCCCCCCC(=O)OCCCC
Second: N[C@@H](CCC(=O)N[C@@H](CS)C(=O)NCC(=O)O)C(=O)O
The activity change of the first is lower: -32.5% [at 15.8 µM] for the first, 1.6% [at 15.8 µM] for the second.

Going from `CCc1ccc(C=O)cc1` to `CCOC(=O)CC(=O)c1ccccc1`, the “activity change” value falls from 0.751% to -11.3%.

Going from `CC(C)CC(C)CC(C)CC(C)COC(=O)c1ccccc1C(=O)OCC(C)CC(C)CC(C)CC(C)C` (stereo not given) to `CC(C)N(c1ccccc1)C(C)C`, the “activity change” value falls from -0.582% to -6.38%.

First: CC1=CCC(C(C)C)=CC1
Second: CC(=O)/C=C/C1C(C)=CCC(C)C1(C)C (stereo not given)
The “activity change” value of the first is higher: -0.51% for the first, -0.801% for the second.

First: CCCC/C=C/C=C\C=O
Second: CCCCCCCCOS(=O)(=O)O
The “activity change” value of the first is lower: -16% for the first, -4.78% for the second.

Going from `BrCCCCCBr` to `CC(COC(C)(C)C)OCCCO` (stereo not given), the “activity change” value falls from -13.1% to -15%.

First: C[C@@H]1O[C@@H](O[C@@H]2[C@@H](O)[C@H](OCCc3ccc(O)c(O)c3)O[C@H](CO[C@@H]3O[C@H](CO)[C@@H](O)[C@H](O)[C@H]3O)[C@H]2OC(=O)/C=C/c2ccc(O)c(O)c2)[C@H](O)[C@H](O)[C@H]1O
Second: CC(C)=CCOC(=O)c1ccccc1
The “activity change” value of the first is lower: -16.2% for the first, 2.02% for the second.

Going from `O=C1c2ccccc2C(=O)N1CCl` to `On1nnc2ccccc21`, the “activity change” value rises from -2.74% to 7.63%.

First: CCCOC(=O)C(C)O (stereo not given)
Second: CCC(C)NC(N)=O (stereo not given)
The “activity change” value of the first is lower: -11.6% for the first, 0.174% for the second.

For `OCCC(F)(F)C(F)(F)C(F)(F)C(F)(F)C(F)(F)C(F)(F)C(F)(F)C(F)(F)F`, the “activity change” value was 2.35%.

Test: A CellTox Green Cytotoxicity Assay to monitor cytotoxicity in HepG2 cells - 16 hour (AID 1224876); also: nearly all actives have a fitted effect of over 45% in size
Conditions: CellTox Green fluorescence; series mostly up to 76.8 µM; cytotoxicity increase: at the top concentration
Outline: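 HepG2 cells, 600/well, preincubated 5 h with CellTox Green dye, then exposed to Tox21 compounds in DMSO at 37 C for up to 40 h. Dead-cell DNA fluorescence read at the indicated time point.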

First: CC1(C)S[C@@H]2[C@H](N=CN3CCCCCC3)C(=O)N2[C@H]1C(=O)O
Second: NS(=O)(=O)c1cc2c(cc1Cl)CN(C1CCCCC1)C2=O
The “cytotoxicity increase” value of the first is lower: -15% [at 35.3 µM] for the first, 0.415% [at 35.3 µM] for the second.

Compared with `C[C@H](N)[C@H](O)c1cccc(O)c1`, `CC(=O)OC(C)OC(=O)C(C)c1ccc(-c2ccccc2)c(F)c1` (stereo not given) is higher in “cytotoxicity increase” value: -15.3% [at 35.3 µM] for the first, 14.5% [at 35.3 µM] for the second.

First: CNS(=O)(=O)CCc1ccc2[nH]cc(C3CCN(C)CC3)c2c1
Second: COC(=O)[C@@H]1[C@H]2C[C@H]3c4[nH]c5ccccc5c4CCN3C[C@@H]2CC[C@@H]1O
The “cytotoxicity increase” value of the first is lower: -15% [at 35.3 µM] for the first, -1.92% [at 35.3 µM] for the second.

First: CN(CCOc1ccc(NS(C)(=O)=O)cc1)CCc1ccc(NS(C)(=O)=O)cc1
Second: Nc1ccc(S(=O)(=O)Nc2ccc(Cl)nn2)cc1
The “cytotoxicity increase” value of the first is lower: -18.6% [at 35.3 µM] for the first, 3.42% [at 35.3 µM] for the second.

First: O=C1CC(c2ccc(Cl)cc2)CC(=O)N1
Second: O=C(Nc1ccc(Cl)c(Cl)c1)C1CC1
The “cytotoxicity increase” value of the first is higher: -14.9% [at 35.3 µM] for the first, -16.8% [at 35.3 µM] for the second.

Compared with `COc1ccc(S(=O)(=O)N2c3ccc(Cl)cc3[C@@](O)(c3ccccc3Cl)[C@H]2C(=O)N2CCC[C@@H]2C(N)=O)cc1OC`, `CC(=O)NCCCCCC(=O)O` is higher in “cytotoxicity increase” value: -11.6% [at 35.3 µM] for the first, -6.46% [at 35.3 µM] for the second.

Compared with `COC(=O)C1CC(=O)C(C(=O)OC)CC1=O` (stereo not given), `CN1CCN(CC(=O)N2c3ccccc3C(=O)Nc3cccnc32)CC1` is lower in cytotoxicity increase: -5.58% [at 6.97 µM] for the first, -11.9% [at 6.97 µM] for the second.

First: CCCCCCCC/C=C\CCCCCCCC(=O)OCCCC
Second: N[C@@H](CCC(=O)N[C@@H](CS)C(=O)NCC(=O)O)C(=O)O
The cytotoxicity increase of the first is higher: -7.79% [at 15.8 µM] for the first, -10% [at 15.8 µM] for the second.

Compared with `CCc1ccc(C=O)cc1`, `CCOC(=O)CC(=O)c1ccccc1` is higher in “cytotoxicity increase” value: 0.355% for the first, 15.6% for the second.

Going from `CC(C)CC(C)CC(C)CC(C)COC(=O)c1ccccc1C(=O)OCC(C)CC(C)CC(C)CC(C)C` (stereo not given) to `CC(C)N(c1ccccc1)C(C)C`, the “cytotoxicity increase” value falls from 8.36% to -6.11%.

Compared with `CC1=CCC(C(C)C)=CC1`, `CC(=O)/C=C/C1C(C)=CCC(C)C1(C)C` (stereo not given) is lower in “cytotoxicity increase” value: -0.997% for the first, -7.14% for the second.

Compared with `CCCC/C=C/C=C\C=O`, `CCCCCCCCOS(=O)(=O)O` is lower in “cytotoxicity increase” value: 8.87% for the first, -12.2% for the second.

First: BrCCCCCBr
Second: CCCCCCCCSCC
The “cytotoxicity increase” value of the first is lower: 0.187% for the first, 0.3% for the second.

Compared with `Cc1cccc2nccnc12`, `On1nnc2ccccc21` is higher in “cytotoxicity increase” value: -14.2% for the first, 0.229% for the second.

Going from `C[C@@H]1O[C@@H](O[C@@H]2[C@@H](O)[C@H](OCCc3ccc(O)c(O)c3)O[C@H](CO[C@@H]3O[C@H](CO)[C@@H](O)[C@H](O)[C@H]3O)[C@H]2OC(=O)/C=C/c2ccc(O)c(O)c2)[C@H](O)[C@H](O)[C@H]1O` to `O=C1c2ccccc2C(=O)N1CCl`, the “cytotoxicity increase” value rises from -11.6% to -3.18%.

First: CCCOC(=O)C(C)O (stereo not given)
Second: CCC(C)NC(N)=O (stereo not given)
The “cytotoxicity increase” value of the first is lower: -0.332% for the first, 13.5% for the second.

Compared with `OCCC(F)(F)C(F)(F)C(F)(F)C(F)(F)C(F)(F)C(F)(F)C(F)(F)C(F)(F)F`, `CC(COC(C)(C)C)OCCCO` (stereo not given) is lower in “cytotoxicity increase” value: -0.703% for the first, -11% for the second.
